# In all, about 2,300 compounds went through this assay and about 330 (14%) showed activity.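 Rule for the calls: active = median modified Z-score above 1.96; inactive = 1.96 or below.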 Not all results are given here.
# Tested on: HepG2 Srxn1-GFP reporter cells (+30 nM CDDO-Me)
# Experiment: Srxn1-GFP intensity median modified Z-score relative to plate median; higher = stronger NRF2 / oxidative stress reporter activation, active = hit call of the paper
# Conditions: 10 µM; exposure time: 24h
# Outline: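 Each value is the replicate median of a per-plate modified Z-score for GFP intensity in HepG2 Srxn1-GFP BAC reporter cells. The cells (20,000 per well, 96-well plates, three replicate plates) received compound at 10 μM together with an NRF2 activator at 30 nM for 24 h, in ≤0.1% DMSO. Cytoplasmic GFP was quantified per cell from confocal images of formaldehyde-fixed, Hoechst-stained cells, leaving out images with fewer than 100 cells, and scaling used 1.4826 × median absolute deviation.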
row,Compound,Srxn1-GFP intensity median modified Z-score
1,C[C@H](CC(=O)C1OC1(C)C)[C@@H]1C(=O)C[C@@]2(C)C3=CCC4C(C)(C)[C@@H](O[C@@H]5OC[C@@H](O)[C@H](O)[C@H]5O)CC[C@@]45C[C@@]35[C@@H](O)C[C@]12C (some centres not stated) [euspeclibcmpd2331],0.374 (inactive)
2,CCN(CC)CCCC(C)N=c1c2ccc(Cl)cc2[nH]c2ccc(OC)cc12 (stereo not drawn) [euspeclibcmpd261],19.2 (active)
3,O=C(C=Cc1ccc(O)c(O)c1)OC(Cc1ccc(O)c(O)c1)C(=O)O (stereo not drawn) [euspeclibcmpd2083],-0.529 (inactive)
4,CCN(CC)CCOC(=O)C1(C2CCCCC2)CCCCC1 [euspeclibcmpd90],2.86 (active)
5,COc1ccc(-c2c(O)c3c(OC)c4c(cc3oc2=O)OC(C)(C)C=C4)cc1 [euspeclibcmpd1515],0.81 (inactive)
6,N=C(N)NCCCC(N)C(=O)O (configuration not stated) [euspeclibcmpd695],-0.363 (inactive)
7,CC1OC1P(=O)(O)O (stereo not drawn) [euspeclibcmpd2281],-0.455 (inactive)
8,COc1ccc(-c2coc3cc(OCC4CC4)ccc3c2=O)cc1,1.64 (inactive)
9,Oc1ccc(O)cc1 [euspeclibcmpd672],0.74 (inactive)
10,COC(=O)N=c1[nH]c2ccc(C(=O)c3ccc(F)cc3)cc2[nH]1 [euspeclibcmpd2318],8.09 (active)
11,COc1ccc(-c2cc(=O)c3c(O)cc(OC)c(OC)c3o2)c(OC)c1 [euspeclibcmpd1657],0.259 (inactive)
12,CC(C)(S)C(N)C(=O)O (stereo not drawn) [euspeclibcmpd968],0.0726 (inactive)
13,CC(=O)C1CCC2C3CC=C4C[C@@H](O)CC[C@]4(C)C3CC[C@]12C (some centres not stated) [euspeclibcmpd1041],0.815 (inactive)
14,COc1cc2c(cc1OC)C1C(=O)c3c(O)cc4c(c3OC1CO2)C=CC(C)(C)O4 (stereo not drawn) [euspeclibcmpd1478],1.56 (inactive)
15,CC(C)CC(NC(=O)C(C)N)C(=O)O (configuration not stated) [euspeclibcmpd2380],-0.0851 (inactive)
16,CC(=O)c1ccc(S(=O)(=O)CC(=O)NC2CCCC2)cc1,1.37 (inactive)
17,Cc1ccc2cccc(OC(=O)c3ccccc3)c2n1,1.25 (inactive)
18,COc1cccc(OC)c1C(=O)NC1C(=O)N2C1SC(C)(C)C2C(=O)O (configuration not stated) [euspeclibcmpd2201],0.364 (inactive)
19,CC[C@H]1OC(=O)C(C)[C@@H](O[C@H]2C[C@@](C)(OC)[C@@H](O)[C@H](C)O2)[C@H](C)[C@@H](O[C@@H]2O[C@H](C)C[C@H](N(C)C)[C@H]2O)[C@](C)(O)CC(C)C(=NOCOCCOC)C(C)[C@@H](O)[C@]1(C)O (stereo partly drawn) [euspeclibcmpd567],-0.00752 (inactive)
20,C#CCCCCCCCCCCCC(O)CC(O)COC(C)=O (stereo not drawn) [euspeclibcmpd1372],3.35 (active)
21,O=S1(=O)CCC(N(C2CC2)S(=O)(=O)c2ccc(F)c(Cl)c2)C1 (configuration not stated),1.31 (inactive)
22,Cc1onc(-c2ccccc2Cl)c1C(=O)NC1C(=O)N2C1SC(C)(C)C2C(=O)O (configuration not stated) [euspeclibcmpd2381],-0.0695 (inactive)
23,CSCCC(NC(=O)[C@H](Cc1c[nH]c2ccccc12)NC(=O)CCNC(=O)OC(C)(C)C)C(=O)N[C@@H](CC(=O)O)C(=O)N[C@@H](Cc1ccccc1)C(N)=O (some centres not stated) [euspeclibcmpd918],-0.345 (inactive)

row,Compound,Srxn1-GFP intensity median modified Z-score
1,Oc1ccc2ccccc2c1 [euspeclibcmpd1176],1.48 (inactive)
2,CC(C)=CCOc1ccc2c(=O)c(-c3ccccc3)coc2c1,0.352 (inactive)
3,C=CC(C)(O)CCC=C(C)CCC=C(C)C (configuration not stated) [euspeclibcmpd2017],-0.108 (inactive)
4,Oc1c(I)cc(Cl)c2cccnc12 [euspeclibcmpd705],2.87 (active)
5,CON=C1C[C@]2(C[C@@H]3C[C@@H](C/C=C(\C)C[C@@H](C)/C=C/C=C4\CO[C@@H]5[C@H](O)C(C)=CC(C(=O)O3)[C@]45O)O2)O[C@H](/C(C)=C/C(C)C)C1C (some centres not stated) [euspeclibcmpd768],-0.575 (inactive)
6,CC(C)[N+]1(C)C2CC[C@H]1C[C@@H](OC(=O)C(CO)c1ccccc1)C2 (stereo partly drawn) [euspeclibcmpd162],0.508 (inactive)
7,CC(=O)OC=C1CSC2C(N)C(=O)N2C1C(=O)O (stereo not drawn) [euspeclibcmpd1380],-0.0231 (inactive)
8,CN1C(CC(=O)c2ccccc2)CCCC1CC(O)c1ccccc1 (stereo not drawn) [euspeclibcmpd1050],-0.349 (inactive)
9,OC[C@H]1O[C@@H](O[C@H]2[C@H](O)[C@@H](O)[C@@H](O)O[C@@H]2CO)[C@H](O)[C@@H](O)[C@@H]1O [euspeclibcmpd2099],-0.374 (inactive)
10,CC(C)C=CC=CCC(=O)N[C@@H](CC(N)=O)C(=O)N[C@@H]1C(=O)N[C@H](c2ccc(O)cc2)C(=O)N[C@H](CCCN)C(=O)N[C@H]([C@H](C)O)C(=O)N[C@@H](c2ccc(O)cc2)C(=O)N[C@H](c2ccc(O)cc2)C(=O)N[C@@H]([C@H](C)O)C(=O)N[C@@H](Cc2ccccc2)C(=O)N[C@H](CCCN)C(=O)N[C@@H](c2ccc(O[C@@H]3O[C@H](CO)[C@H](O)[C@@H](O)[C@@H]3O[C@@H]3O[C@H](CO)[C@@H](O)[C@H](O)[C@H]3O)cc2)C(=O)NC(C(C)O)C(=O)N[C@@H](c2ccc(O)cc2)C(=O)NCC(=O)N[C@@H](CC(C)C)C(=O)N[C@H](C)C(=O)N[C@@H](c2ccc(O)c(Cl)c2)C(=O)O[C@@H]1C(N)=O (stereo partly drawn) [euspeclibcmpd1079],0.139 (inactive)
11,O=S(=O)(O)c1cc(N=C=S)ccc1C=Cc1ccc(N=C=S)cc1S(=O)(=O)O [euspeclibcmpd1825],-0.132 (inactive)
12,COc1ccc(C(=O)O)c(O)c1OC [euspeclibcmpd1494],-0.416 (inactive)
13,CN(CCOc1ccc(Cc2sc(=O)[nH]c2O)cc1)c1ccccn1 [euspeclibcmpd2243],0.517 (inactive)
14,CC(=O)NC(CC(=O)NC(CCC(=O)O)C(=O)O)C(=O)O (stereo not drawn) [euspeclibcmpd1295],-0.164 (inactive)
15,CC(CCc1ccc(O)cc1)NCC(O)c1ccc(O)cc1 (configuration not stated) [euspeclibcmpd467],0.894 (inactive)
16,CC(C)[N+](C)(CCOC(=O)C1c2ccccc2Oc2ccccc21)C(C)C [euspeclibcmpd254],0.13 (inactive)
17,CC(C)=CCCC1(C)C=Cc2c(O)c3c(c(CC=C(C)C)c2O1)OC12C(=CCCC1C(C)(C)O[C@@]2(C=CC(C)C(=O)O)C(=O)O)C3=O (stereo partly drawn) [euspeclibcmpd1701],6.67 (active)
18,O[C@@H]1[C@@H](O)[C@@H](O)OC[C@H]1O,0.871 (inactive)
19,CC(C)(C)NC[C@@H](O)COc1nsnc1N1CCOCC1 [euspeclibcmpd295],-0.119 (inactive)
20,CC(=O)C(O)Nc1c(I)c(C(=O)NC(CO)CO)c(I)c(C(=O)NC(CO)CO)c1I (configuration not stated) [euspeclibcmpd459],-0.445 (inactive)
21,NC(=O)c1cc[n+](C=C2CSC3C(NC(=O)Cc4cccs4)C(=O)N3C2C(=O)O)cc1 (configuration not stated) [euspeclibcmpd1236],-0.488 (inactive)
22,CC(=O)Nc1ccc(S(=O)(=O)Nc2ccc(C)cc2)cc1,0.323 (inactive)
23,COc1ccc2c(c1)OC[C@@H](Cc1ccc(OC)c(OC)c1)[C@@H]2O [euspeclibcmpd2183],1.04 (inactive)

row,Compound,Srxn1-GFP intensity median modified Z-score
1,CC1=C(CCC(=O)O)c2cc3nc(cc4[nH]c(cc5[nH]c(cc1n2)c(C)c5C(C)O)c(C)c4C(C)O)C(C)=C3CCC(=O)O (stereo not drawn) [euspeclibcmpd1687],8.82 (active)
2,O=C(Nc1cccc(Oc2cnccn2)c1)c1cc2cc(F)ccc2[nH]1,1.62 (inactive)
3,O=c1c2cc(O)c(O)cc2oc2cc(O)c(C3O[C@H](CO)[C@@H](O)[C@H](O)[C@H]3O)c(O)c12 (some centres not stated) [euspeclibcmpd1520],-0.904 (inactive)
4,CN(C)N=Nc1[nH]cnc1C(N)=O [euspeclibcmpd80],60.7 (active)
5,CCCCCCCCCCCCCCCC(=O)O[C@@H]1[C@@H](O)[C@@H](O)[C@H]([C@H](NC(=O)C2C[C@@H](CCC)CN2C)[C@H](C)Cl)O[C@@H]1SC (stereo partly drawn) [euspeclibcmpd1310],0.0886 (inactive)
6,O=S(=O)(O)c1cc(I)c(O)c2ncccc12 [euspeclibcmpd2311],-0.435 (inactive)
7,NCCCC(N)C(=O)O (configuration not stated) [euspeclibcmpd2233],-0.13 (inactive)
8,Oc1c(Cl)cc(Cl)c2cccnc12 [euspeclibcmpd537],2.82 (active)
9,Oc1c(I)cc(Cl)c2cccnc12,1.31 (inactive)
10,COc1cccc(-c2cc(=O)c3ccc(OC)cc3o2)c1 [euspeclibcmpd2098],1.56 (inactive)
11,CN(Cc1cnc2[nH]c(=N)[nH]c(=N)c2n1)c1ccc(C(=O)NC(CCC(=O)O)C(=O)O)cc1 (configuration not stated) [euspeclibcmpd190],8.95 (active)
12,Cn1nnnc1SC=C1CSC2C(NC(=O)C(O)c3ccccc3)C(=O)N2C1C(=O)O (configuration not stated) [euspeclibcmpd2229],-0.103 (inactive)
13,O=c1[nH]cnc2[nH]ncc12 [euspeclibcmpd15],0.378 (inactive)
14,C[C@H](CCC(=O)O)[C@H]1CCC2C3C(CC[C@@]21C)[C@@]1(C)CC[C@@H](O)C[C@H]1C[C@@H]3O (some centres not stated) [euspeclibcmpd2109],-0.352 (inactive)
15,CCN(CC)CCNC(=O)c1cc(Cl)c(N)cc1OC [euspeclibcmpd197],86.5 (active)
16,CC(=O)OC1(C(C)=O)CCC2C3=CC(Cl)=C4CC(=O)C5CC5C4(C)C3CCC21C (configuration not stated) [euspeclibcmpd1971],-0.163 (inactive)
17,CC1=CC(=O)c2ccccc2C1=O [euspeclibcmpd446],5.02 (active)
18,CC(=O)OCC(=O)[C@@]1(O)CCC2C3CC=C4CC(=O)CC[C@]4(C)[C@@]3(F)[C@@H](O)C[C@@]21C (stereo partly drawn) [euspeclibcmpd127],-0.373 (inactive)
19,O=C1OC(c2ccc(O)cc2)(c2ccc(O)cc2)c2ccccc21 [euspeclibcmpd234],1.62 (inactive)
20,Cc1c[nH]c(=NC(=O)C2C(=O)c3ccccc3S(=O)(=O)N2C)s1 (configuration not stated) [euspeclibcmpd2190],-0.367 (inactive)
21,CC(C)CC1NC(=O)C(CCCN)NC(=O)C(C(C)C)NC(=O)C(Cc2ccc(O)cc2)NC(CCC(=O)O)C(=O)NC(CC(N)=O)C(=O)C(Cc2ccccc2)NC(=O)C(Cc2ccccc2)NC(=O)C2CCCN2C(=O)C(Cc2ccccc2)NC1=O (configuration not stated) [euspeclibcmpd1841],2.86 (active)

# — the supplement of paper PMC10498489
